BL2 CD40 inh = inhibitors of CD40-induced NF-kB signaling, primary screen, BL2 cells, luciferase reporter, single point; CD40L-induced, 4 h; inhibition, % at 10 µM; 83,000 tested, 0.94% active;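 active = mean inhibition of at least 50% with a set share of replicates also reaching that level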;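 also: 0% = neutral control wells and 100% = IKK inhibitor VII at 50 µM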
An asterisk follows results filed as active; [ ] = dose if it differs, or a comment. This is one part of a sample in which hits are shown more often than they occur.

CC1OC(OC2CC(O)C3(CO)C4C(O)CC5(C)C(C6=CC(=O)OC6)CCC5(O)C4CCC3(O)C2)C(O)C(O)C1O (configuration not stated) was read as BL2 CD40 inh 73*[25 µM].
Screening OC[C@@H]1Nc2ccc(C#Cc3cccnc3)cc2[C@H]2NCC[C@@H]12 returned BL2 CD40 inh 6[25 µM].
c1ccc(C2NCCc3[nH]cnc32)cc1 (configuration not stated) was read as BL2 CD40 inh 8.
`COC(=O)[C@H]1[C@H](CO)[C@H]2Cn3c(ccc(-c4ccccc4F)c3=O)[C@@H]1N2C(C)=O` gave BL2 CD40 inh 1[25 µM].
Screening CN1[C@H](CO)[C@H]2c3ccccc3NC[C@H]21 returned BL2 CD40 inh -9[25 µM].
COC(=O)C12OCC34C(CC5C(C)=C(O)C(=O)CC5(C)C3C(O)C1O)OC(=O)C(OC(=O)/C=C(\C)C(C)C)C24 (configuration not stated) was read as BL2 CD40 inh 92*.
CC12CC(=O)C3C(CCC4CC(=O)C=CC43C)C1CCC2=O (configuration not stated) was read as BL2 CD40 inh 31.
`CC(=O)N1C[C@@H]2N[C@H](C1)C2c1ccccc1` (some centres not stated) gave BL2 CD40 inh -4.
Screening COC(=O)[C@H]1[C@H](CO)[C@H]2Cn3c(cccc3=O)[C@@H]1N2C(=O)C1CC1 returned BL2 CD40 inh -11[25 µM].
For COC(=O)[C@@H]1[C@@H](CO)[C@@H]2Cn3c(cccc3=O)[C@H]1N2Cc1nccs1 the results were BL2 CD40 inh 12[25 µM].
CC(=O)N1C[C@@H]2C(c3ccccc3)[C@H](C1)N2C (some centres not stated) was read as BL2 CD40 inh -1.

Screening data as filed in PubChem BioAssay.
